Target: T1, TtCas6A (TTHA0078, Cas6) (Thermus thermophilus HB8)
T1 chain: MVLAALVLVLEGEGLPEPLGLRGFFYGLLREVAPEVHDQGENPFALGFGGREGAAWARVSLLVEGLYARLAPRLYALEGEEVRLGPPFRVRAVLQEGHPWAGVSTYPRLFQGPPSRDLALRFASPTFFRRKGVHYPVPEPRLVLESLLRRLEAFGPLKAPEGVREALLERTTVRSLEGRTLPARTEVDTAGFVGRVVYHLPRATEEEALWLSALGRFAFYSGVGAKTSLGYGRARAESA
Assay: EMSA; Kd in FIG. 24C only
Conditions: chain copies: 2 stated (dimer in solution); hairpin; ssRNA; [17,28]
Source text: FIG. 22 illustrates that TtCas6A and TtCas6B both cleave repeats R1 and R3 and retain their cleaved products. (A) Sequences and predicted secondary structures of T. thermophilus CRISPR repeats. Sites of cleavage are indicated with blue arrows. TtCas6e (TTHB192) cleaves repeat R2, while TtCas6A (TTHA0078) and TtCas6B (TTHB231) both cleave repeats R1 and R3. (B) Cleavage product binding affinities of TtCas6A and TtCas6B enzymes. Maltose binding protein (MBP)-fused TtCas6A or TtCas6B were bound to in 5′-radiolabelled, vitro transcribed R1 and R3 RNAs. Bound and unbound fractions were resolved by electrophoresis on a native polyacrylamide gel and visualized by phosphorimaging. The data for these and all subsequent binding assays were fit with standard binding isotherms (solid line). Error bars on each data point denote standard error of the mean (SEM) from three independent experiments. (C) Experiments to confirm single turnover. RNA cleavage assays were carried out at indicated protein:RNA ratios. RNA cleavage was monitored using denaturing polyacrylamide gel electrophoresis. The data from these and all subsequent endoribonuclease activity assays were fit with single exponential curves to yield first-order rate constants. (Top to bottom: FIG. 22A, SEQ ID NOs: 1, 2, 55).
To test the importance of the stem sequence for substrate RNA recognition by TtCas6A, a series of EMSAs was performed using R1 repeat-derived RNAs that carried single base pair substitutions (C-G→A-U). All mutant RNAs contained the complete 5′ segment and additional two nucleotides downstream of the cleavage site. Compared to the wild-type RNA, substitution of any of the four C-G base pairs in the stem led to about five-fold decrease in affinity (FIG. 24C). This is consistent with the observation that the lower three C-G base pairs are specifically read out by Arg129. The binding defect observed upon mutation of the closing (uppermost) base pair could be due to loss of stability of the stem-loop structure, which is determined by the closing base-pair (Serra et al, 1993). […]

Sequence	binding signal
GUUGCAAGGGAUUGAGACCCGUAAGGGUAU	~5 fold lower affinity than wild-type RNA

Same assay, conditions: chain copies: 2 stated (dimer in solution); hairpin; ssRNA; [18,27]

Sequence	binding signal
GUUGCAAGGGAUUGAGCACCGUAAGGUGAU	~5 fold lower affinity than wild-type RNA

Same assay, conditions: chain copies: 2 stated (dimer in solution); hairpin; ssRNA; [19,26]

Sequence	binding signal
GUUGCAAGGGAUUGAGCCACGUAAGUGGAU	~5 fold lower affinity than wild-type RNA
